Sampled rows, rich in hits. Any-hit rate of the full collection: about 12%.
BAZ2B inh: blocks human BAZ2B; AlphaScreen BAZ2B-H3K14Ac peptide displacement; Potency, µM (titrated, usually from 114 µM), without a hit: at the top dose activity change, negative = inhibition, hits mostly inhibitors; actives 4.4% (n = 360,000); AID 504333; further: on the % scale 0 is the no-effect control and ±100 the full control effect; nearly all actives have a fitted effect of over 60% in size
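Compounds, titrated to a top concentration of 110 uM, were incubated 30 min at room temperature with preformed BAZ2B/acetyl-K14 H3 peptide complex (50 nM each). Proximity signal was measured by AlphaScreen after 20 min with beads.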
HP1b binding inh: HP1-beta chromodomain-methylated histone interaction inhibition; P83916; AlphaScreen HP1-beta / biotin-H3K9me3 peptide binding; Potency, µM (series often up to 114 µM), inactives show at the top dose activity change, negative = inhibition, hits mostly inhibitors; actives 0.56% (n = 390,000); AID 540317; further: nearly all actives have a fitted effect of over 70% in size
Target sequence (P83916 whole entry, looked up): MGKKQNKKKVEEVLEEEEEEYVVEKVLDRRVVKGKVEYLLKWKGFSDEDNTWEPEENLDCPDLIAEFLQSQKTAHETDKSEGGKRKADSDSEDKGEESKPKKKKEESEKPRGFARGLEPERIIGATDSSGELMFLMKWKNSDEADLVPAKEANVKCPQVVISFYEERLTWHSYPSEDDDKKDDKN
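Compound inhibition of the preformed complex between 50 nM HP1-beta and 50 nM biotinylated H3K9me3 peptide was read by AlphaScreen. Buffer was PBS pH 7.4 with 0.01% Tween-20. Incubations ran 30 min at room temperature, with 10 ug/mL donor/acceptor beads.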
JMJD2A Tudor: inhibitors of human JMJD2A Tudor domain. Potency, µM (doses to about 114 µM), for the others: at the highest dose activity change, negative = inhibition, most hits filed as inhibitors. AID 504339. actives 4.4% (n = 390,000). AlphaScreen JMJD2A-Tudor / H3K4me3 peptide binding; further: on the % scale 0 is the no-effect control and ±100 the full control effect; nearly all actives have a fitted effect of over 50% in size
Sfp PPTase inh: inhibitors of Bacillus subtilis Sfp phosphopantetheinyl transferase; Q9F4F7; Biochemical Sfp PPTase activity, qHTS; Potency, µM, inactives show largest response in the series, negative = inhibition, most hits filed as inhibitors; actives 3.5% (n = 310,000); AID 1490;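 further: the enzyme is Sfp with the accession as filed and its product quenches rhodamine fluorescence; 0% = enzyme reaction without inhibitor and -100% = no enzyme wells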
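With Hepes-Na pH 7.6 buffer containing 10 mM MgCl2, Sfp (15 nM) modified BHQ-2-YbbR (12.5 uM) using rhodamine-CoA (5 uM). Two reads 30 minutes apart at 525/598 nm yielded each well's rate.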
G9a block: inhibitors of human histone lysine methyltransferase G9a. Q96KQ7. G9a H3K9 monomethylation, AlphaScreen, 2 h. Potency, µM (highest dose often 102 µM), for inactives: at the top dose activity, negative = inhibition, usual class: inhibitors. actives 8.8% (n = 350,000); further: on the % scale 0 is the no-effect control and ±100 the full control effect; nearly all actives have a fitted effect of over 75% in size
Target sequence (Q96KQ7 913-1193 limits assumed): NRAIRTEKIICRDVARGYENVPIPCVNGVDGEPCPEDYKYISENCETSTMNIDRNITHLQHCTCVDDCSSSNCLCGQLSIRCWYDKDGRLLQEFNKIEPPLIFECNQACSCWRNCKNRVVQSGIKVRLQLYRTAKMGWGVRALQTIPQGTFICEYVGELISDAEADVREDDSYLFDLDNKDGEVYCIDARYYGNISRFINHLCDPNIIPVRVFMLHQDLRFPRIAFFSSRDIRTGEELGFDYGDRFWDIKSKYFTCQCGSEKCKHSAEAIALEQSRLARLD
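Readings reflect AlphaScreen signal from monomethyl-H3K9 antibody detection. HMT at 20 nM; substrate b-H3K9 500 nM; cofactor SAM 20 uM; 2 h RT reaction; compounds tested as titrations in qHTS with 15 min preincubation.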
L3MBTL1 block: L3MBTL1 (human) inhibition | Q9Y468 | AlphaScreen L3MBTL1–H3K9me1 peptide binding | Potency, µM (top dose mostly 57.1 µM), for inactives: at the highest dose activity, negative = inhibition, hits mostly inhibitors | actives 0.66% (n = 230,000); further: on the % scale 0 is the no-effect control and ±100 the full control effect; nearly all actives have a fitted effect of over 60% in size
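Displacement of a biotinylated histone H3(1-15) peptide monomethylated at Lys9 (75 nM) from L3MBTL1 (50 nM) was measured by AlphaScreen after a 30 min room-temperature compound incubation; cefsulodin titration served as intraplate control.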
* hit, by the source's call; [ ] = remark or other dose. The call rests on the fitted dose curve; in most records, active means well fitted curve in the direction sought with a large enough effect; inconclusive means small, poorly fitted or top-dose-only effect, or another doubt; inactive means no such curve, though single readings can be large; an effect the other way counts as inactive or inconclusive. Potency means the concentration at half of the fitted maximal effect.

`Cc1cccc(NC(=S)N2CCn3cccc3C2c2cccnc2)c1` (stereo not given) gave BAZ2B inh inconclusive, HP1b binding inh -10%, JMJD2A Tudor -30%, Sfp PPTase inh 1%, G9a block 50µM* and L3MBTL1 block -8%.
Screening Clc1ccc(SCCCCN2CCOCC2)cc1 returned BAZ2B inh 32µM*, HP1b binding inh 40µM*, JMJD2A Tudor 5.6µM*, Sfp PPTase inh -36%, G9a block 4µM* and L3MBTL1 block 1%.
For CC(C)c1cccc(OCCN2CCCC2)c1 the results were BAZ2B inh inconclusive, HP1b binding inh inconclusive, JMJD2A Tudor 35µM*, Sfp PPTase inh -5%, G9a block 32µM* and L3MBTL1 block -1%.
For O=C1N(Cc2cccnc2)C[C@@H]2C[C@@H](c3ccccc3C#Cc3ccccc3)N3CCC[C@@]123 the results were BAZ2B inh -20%, HP1b binding inh 32%, JMJD2A Tudor -26%, Sfp PPTase inh -9%, G9a block 50µM* and L3MBTL1 block -13%.
Screening O=C(OC(C(=O)NCc1ccco1)C(OC(=O)c1ccccc1)C(=O)NCc1ccco1)c1ccccc1 (stereo not given) returned BAZ2B inh -6%, HP1b binding inh 7%, JMJD2A Tudor -4%, Sfp PPTase inh 0%, G9a block -21% and L3MBTL1 block -4%.
Screening CC1=C(C(=O)O)N2C(=O)C(NC(=O)C(N)C3=CCC=CC3)C2SC1 (stereo not given) returned Sfp PPTase inh -75%.
Screening Cc1ccc(CNC(=O)C2(CC(C)C)C=CCN2C(=O)c2ccccc2)o1 (stereo not given) returned Sfp PPTase inh 40µM*.
For CC(=O)Oc1cc(C(=O)OCC(=O)NC23CC4CC(CC(C4)C2)C3)cc(OC(C)=O)c1OC(C)=O the results were HP1b binding inh inconclusive and JMJD2A Tudor 3.5µM*.
For Cc1nc(NC2CCCCC2)c2nc(-c3ccccc3)n(CC3CCN(C)CC3)c2n1 the results were Sfp PPTase inh 12%.
COC(=O)CCN(C)CCC(=O)OC was read as BAZ2B inh 13%, HP1b binding inh 55%, JMJD2A Tudor 50µM*, Sfp PPTase inh 12%, G9a block -3%[2.33 µM] and L3MBTL1 block 15%.
`N=c1n(CC(=O)c2ccc([N+](=O)[O-])cc2)c2ccccc2n1Cc1ccc(Cl)cc1` gave BAZ2B inh -30%, HP1b binding inh 3%, JMJD2A Tudor -29%, Sfp PPTase inh inconclusive, G9a block inconclusive and L3MBTL1 block 13%.
For CCOC(=O)C1CCCCN1Cc1ccc(OC)c(OC)c1 (stereo not given) the results were BAZ2B inh 56µM*, HP1b binding inh inconclusive, JMJD2A Tudor 20µM*, Sfp PPTase inh -13%, G9a block 32µM* and L3MBTL1 block 5%.
For N#CNc1nc(O)cc(=O)[nH]1 the results were BAZ2B inh -10%, HP1b binding inh 32%, JMJD2A Tudor -28%, Sfp PPTase inh inconclusive, G9a block 50µM* and L3MBTL1 block inconclusive.
Screening CC(Nc1ccc(Br)cc1)C(=O)N/N=C/c1ccccc1OCc1ccccc1 (stereo not given) returned BAZ2B inh -31%, HP1b binding inh 17%, JMJD2A Tudor -31%, Sfp PPTase inh 16% and G9a block 22%[12.7 µM].
For CCOC(=O)/C=C/C(=O)OCC(=O)Nc1ccc(Cl)cn1 the results were BAZ2B inh 3%, HP1b binding inh 24%, JMJD2A Tudor -13%, Sfp PPTase inh 8% and G9a block inconclusive.
CCCCCCn1c(=O)[nH]c2nc3cc(N)ccc3nc2c1=O was read as BAZ2B inh 1%, HP1b binding inh 59%, JMJD2A Tudor 12%, Sfp PPTase inh inconclusive, G9a block 40µM* and L3MBTL1 block 10%.
For COc1ccc(/C=C2\SC(=S)N(CCCC(=O)Nc3ccc(C(=O)O)cc3)C2=O)cc1OC the results were BAZ2B inh 50µM*, HP1b binding inh -10%, JMJD2A Tudor inconclusive and Sfp PPTase inh -4%.
Screening Cc1cccc(NC(=O)CNC(=O)CN2C(=O)NC3(CCc4ccccc43)C2=O)c1C (stereo not given) returned BAZ2B inh 4%, HP1b binding inh 19%, JMJD2A Tudor -6%, G9a block 45µM* and L3MBTL1 block 1%.
Screening Cc1ccc(NNC(N)=S)cc1Cl returned BAZ2B inh -39%, HP1b binding inh -14%, JMJD2A Tudor inconclusive, Sfp PPTase inh 13µM* and G9a block inconclusive.
For O=C(COc1cccnc1[N+](=O)[O-])c1ccc(Cl)s1 the results were BAZ2B inh 40µM*, HP1b binding inh inconclusive, JMJD2A Tudor 40µM*, Sfp PPTase inh 2µM* and L3MBTL1 block inconclusive.
O=C(N1CCOCC1)N1CCN(S(=O)(=O)c2ccc(Cl)cc2)C1 was read as BAZ2B inh 0%, HP1b binding inh 18%, JMJD2A Tudor 5%, Sfp PPTase inh 17% and G9a block 18%[59 µM].
Cc1cccc(NC(=S)NNC(=O)c2csc(C(C)C)c2)c1 was read as BAZ2B inh 5%, HP1b binding inh -3%, JMJD2A Tudor -27%, Sfp PPTase inh 10%, G9a block inconclusive and L3MBTL1 block 17%[11.4 µM].
`Cc1ccc(CNC(=O)CCS(=O)(=O)c2ccc(Br)cc2)cc1` gave BAZ2B inh inconclusive, HP1b binding inh 7.1µM*, JMJD2A Tudor 18µM*, Sfp PPTase inh 22% and G9a block 8.9µM*.
`C=CCc1cccc2cc(C(=O)Nc3ccc(CC(=O)O)cc3)c(=O)oc12` gave BAZ2B inh 32µM*, HP1b binding inh -23%, JMJD2A Tudor -12%[11.4 µM], Sfp PPTase inh -3%, G9a block 50µM* and L3MBTL1 block -10%.
CCC(C)N(C(=O)COC(=O)c1ccc(=O)n(Cc2ccccc2)n1)C1CCS(=O)(=O)C1 (stereo not given) was read as BAZ2B inh -2%, HP1b binding inh 16%, JMJD2A Tudor -8%, G9a block 8%[0.501 µM] and L3MBTL1 block 2%.

Source: PubChem BioAssay (National Center for Advancing Translational Sciences (NCATS))
